# Shown are actives, neighbours in structure and some others; about 16% of the full set was active somewhere.
# miR-21 act: qHTS Assay for Modulators of miRNAs and/orActivators of miR-21; HeLa miR-21 FLuc reporter, luciferase, 48 h; Potency, µM (series often up to 38.3 µM), usual class: activators; 340,000 tested, under 10 active; AID 2288, 2010;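 further: miR-21 action dims this reporter so a rising signal means less miR-21 action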
#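 Using DMEM plus 10% FBS, HeLa miR-21-FLuc cells are incubated with test compounds (final up to about 40uM) for 48 hours; firefly luciferase signal is then imaged following reagent-mediated lysis.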
# DT40 TDP1 no CPT: qHTS for Inhibitors of human tyrosyl-DNA phosphodiesterase 1 (TDP1): qHTS in cells in absence of CPT; DT40 Tdp1-/- hTDP1 cells, no CPT, ATP luminescence, 48 h; Potency, µM (titrated, usually from 46.2 µM), actives largely listed as inhibitors; actives 15% (n = 420,000); further: nearly all actives have a fitted effect of over 55% in size
#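 DT40 Tdp1-/-;hTDP1 cells, no CPT (DMSO vehicle only), 400 cells/well; compounds pin-transferred; ≥48 hr, 37 °C; CellTiter-Glo 30 min RT dark, luminescence read.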
# TDP1 cell CPT: qHTS for Inhibitors of human tyrosyl-DNA phosphodiesterase 1 (TDP1): qHTS in cells in presence of CPT | actives 12% (n = 420,000) | chicken DT40 Tdp1-/-;hTDP1 cells + 20 nM CPT, ATP luminescence, 48 h | Potency, µM (titrated, usually from 46.2 µM), usual class: inhibitors | AID 686979, 2013; further: nearly all actives have a fitted effect of over 55% in size
#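 Chicken DT40 Tdp1-/- cells stably complemented with human TDP1 were seeded at 400 cells/well in medium containing 20 nM camptothecin, exposed to pin-transferred compounds, and grown at 37 °C for at least 48 hr. Viability was read as ATP luminescence.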
# uPA generation: qHTS for Inhibitors of Cell Surface uPA Generation; Potency, µM (doses to about 38.3 µM), actives largely listed as inhibitors; cell surface uPA generation assay, qHTS; AID 540303, 2011; actives 0.31% (n = 330,000); active means well fitted inhibition curve with a large enough effect; inconclusive means small, poorly fitted or top-dose-only effect; inactive means no such curve, though single readings can be large or run the other way; tested in mouse RAW 264.7 cells; further: nearly all actives have a fitted effect of over 55% in size
# TDP1 block: qHTS Assay for Inhibitors of Tyrosyl-DNA Phosphodiesterase (TDP1) | actives 0.28% (n = 350,000) | Potency, µM (highest dose often 130 µM), most hits filed as inhibitors | recombinant TDP1, AlphaScreen DNA substrate cleavage | Tyrosyl-DNA phosphodiesterase 1 (Homo sapiens), Q9NUW8 | AID 485290, 2010; further: nearly all actives have a fitted effect of over 40% in size
# Target sequence (Q9NUW8 whole entry, looked up): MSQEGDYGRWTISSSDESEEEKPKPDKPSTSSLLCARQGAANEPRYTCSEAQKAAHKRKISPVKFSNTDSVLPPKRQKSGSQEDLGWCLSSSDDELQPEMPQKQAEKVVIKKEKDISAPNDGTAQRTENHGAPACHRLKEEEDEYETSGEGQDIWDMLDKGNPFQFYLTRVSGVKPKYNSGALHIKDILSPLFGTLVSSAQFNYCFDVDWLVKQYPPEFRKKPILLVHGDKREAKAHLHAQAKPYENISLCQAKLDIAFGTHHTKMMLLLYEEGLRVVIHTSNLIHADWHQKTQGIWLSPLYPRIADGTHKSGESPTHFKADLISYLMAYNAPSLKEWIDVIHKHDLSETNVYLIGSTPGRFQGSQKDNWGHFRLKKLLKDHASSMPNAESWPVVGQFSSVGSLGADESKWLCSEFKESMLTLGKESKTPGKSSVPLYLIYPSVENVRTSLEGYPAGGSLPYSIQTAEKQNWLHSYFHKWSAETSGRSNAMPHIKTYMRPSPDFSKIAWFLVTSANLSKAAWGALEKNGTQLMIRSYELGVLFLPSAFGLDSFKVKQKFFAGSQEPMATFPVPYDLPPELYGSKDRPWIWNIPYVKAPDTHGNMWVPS
#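 Signal: AlphaScreen proximity between streptavidin donor and anti-FITC acceptor beads on intact substrate. Reaction: Tdp1 1 nM, substrate 15 nM final, 5 min RT after 15 min compound preincubation.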
# A number is an active result; i = inactive; ? = inconclusive; nt = not tested or not shown; [ ] = remark or other dose. Unless noted, the call rests on the fitted dose curve; in most records, active means well fitted curve in the direction sought with a large enough effect; inconclusive means small, poorly fitted or top-dose-only effect, or another doubt; inactive means no such curve, though single readings can be large; an effect the other way counts as inactive or inconclusive.
SMILES,miR-21 act,DT40 TDP1 no CPT,TDP1 cell CPT,uPA generation,TDP1 block
CC1CCN(CCCNC(=O)c2cc(Sc3ccc(F)cc3)nc3ccccc23)CC1,i,?,23µM,nt,i
CCC(C(=O)O)C1CCC(C)C(C(C)C(O)C(C)C(=O)C(CC)C2OC3(C=CC(O)[C@@]4(CC[C@](C)(C5CC[C@@](O)(CC)C(C)O5)O4)O3)C(C)CC2C)O1 (stereo partly drawn),nt,nt,nt,nt,i
CC(C)(C)c1nnc(NC(=O)Cc2ccccc2[N+](=O)[O-])s1,i,i,i,i,i
Cc1ccc(C(=O)N[C@@H](C)CN2C3=NC[C@H](C(C)C)N3C[C@H]2Cc2ccc(O)cc2)cc1Br,i,5.8µM,4.6µM,i,i
CC(NC(=O)NCCCn1ccnc1)(C(F)(F)F)C(F)(F)F,i,i,i,i,i
O=C(CSc1cn(CCNC(=O)c2ccccc2)c2ccccc12)NCc1ccco1,i,?,26µM,i,i
COc1ccc(OC)c(C2=NOC(C(=O)N3CCN(c4ccccc4)CC3)C2)c1 (stereo not drawn),i,?,?,i,i
Cc1c(C(=O)NC2CCCc3ccccc32)cccc1[N+](=O)[O-] (stereo not drawn),i,13µM,?,i,nt
CCOc1ccc(-c2c[n+]3c(n2-c2ccccc2)CCCCC3)cc1,i,0.0073µM,0.082µM,?,i
COc1ccc(-c2nc(C)c(CCNC(=O)c3cccs3)s2)cc1OC,i,nt,nt,nt,i
O=C(c1ccc(NS(=O)(=O)c2cccc([N+](=O)[O-])c2)cc1)N1CCN(C(=O)c2ccco2)CC1,nt,i,i,i,i
O=C(Nc1ccc(N2CCOCC2)cc1)c1cccc(S(=O)(=O)N2CCCCC2)c1,i,15µM,15µM,i,i
COc1ccc(C(=O)NC2CCCN(Cc3ccccc3F)C2)c(OC)c1OC (stereo not drawn),i,5.2µM,?,i,nt
CCC(=O)N1CCc2cc(S(=O)(=O)CCC(=O)Nc3ccc(OC)cc3)ccc21,i,i,i,i,i
CN(C)CCN1CCN(C2CN(Cc3cn(Cc4ccc(C(F)(F)F)cc4)nn3)S(=O)(=O)C2)CC1 (stereo not drawn),nt,i,i,nt,nt
CCN(CC)c1ccc(S(=O)(=O)N2CCOCC2)cc1NC(=O)CNCc1cccc(Cl)c1,nt,15µM,18µM,i,nt
COC(=O)c1scc(-c2ccc(C)cc2)c1S(=O)(=O)N1CCN(c2ccc(C(C)=O)cc2)CC1,i,?,23.1µM,nt,i
S=C1Cc2ccccc2N1,?,0.731µM,0.92µM,?,i
COC(=O)c1scc(-c2ccc(C)cc2)c1S(=O)(=O)N1CCN(c2cccc(Cl)c2)CC1,i,18.4µM,18.4µM,nt,i
O=C(CCCCn1c(=O)c2ccccc2n(Cc2ccccc2F)c1=O)NC1CCN(Cc2ccccc2)CC1,i,16µM,?,i,i
CCOc1ccc(OCC)c(NC(=O)C2CCN(S(=O)(=O)c3c(C)[nH]c(=O)[nH]c3=O)CC2)c1,i,?,18µM,i,i
CC(C)N(C(=O)N1CCN(c2ccnc3cc(Cl)ccc23)CC1)C(C)C,?,9.2µM,11.6µM,i,nt
Cc1c(Cl)cccc1NC(=O)c1cc2nc(-c3ccc4c(c3)OCO4)cc(C(F)(F)F)n2n1,i,i,i,nt,i[12.3 µM]
Cc1nc(-c2ccccn2)nc(N(C)c2ccccc2)c1Cl,i,2.59µM,2.59µM,i,nt
COc1cc2c3c(c1OC)C(=O)CC3CCCC2 (stereo not drawn),nt,i,i,nt,nt
SMILES,miR-21 act,DT40 TDP1 no CPT,TDP1 cell CPT,uPA generation,TDP1 block
Cc1ccc(S(=O)(=O)N(C)CCN(C)c2nc(-c3cccs3)nc3ccccc23)cc1,nt,20µM,?,nt,i
COc1cccc(NC(=O)CSc2nnc(-c3ccoc3C)n2C)c1,i,i,i,i,i
CCCCC(=O)NC(c1ccccc1Cl)c1c(O)ccc2ccccc12 (stereo not drawn),i,?,?,i,i
CO/N=C(/C)CCS(=O)(=O)c1ccccc1,i,i,i,i,i
CSc1nc(N)nc(SCCS(=O)(=O)c2ccc(Cl)cc2)c1C#N,i,26µM,21µM,?,i
Cc1ccc(-c2c[n+](CC(=O)Nc3nc(-c4ccc(F)cc4)cs3)c3n2CCC3)cc1,i,10µM,12µM,i,i
CCCCNc1nc2ccccc2n1CC(=O)Nc1c(C)cccc1CC,i,?,i,i,i
O=C(c1cc(=O)[nH]c2ccccc12)N1CC=C(c2ccccc2)CC1,nt,?,?,i,nt
CC1CC(Nc2ccccc2)c2ccccc2N1C(=O)c1cccnc1 (stereo not drawn),i,4.6µM,9.2µM,i,i
Cc1ccc(C(=O)NCCc2ccccn2)cc1S(=O)(=O)N1CCOCC1,i,i,i,i,i
O=C1c2sc3nc4n(c(=O)c3c2CCC1Br)CCCCC4 (stereo not drawn),i,2.9µM,3.3µM,i,nt
O=C(O)CCSc1ccc([N+](=O)[O-])cc1[N+](=O)[O-],i,?,?,i,i
O=C(N/N=C/c1ccc(F)cc1)c1ccccc1,i,i,i,?,i
O=C(c1csnn1)N1CCC[C@@]2(CCN(c3ccccc3)C2)C1,nt,?,i,nt,nt
O=C(NCCC1=CCCCC1)c1coc(=O)c(Br)c1,i,0.37µM,0.12µM,i,i
Cc1nn(-c2ccccc2)c(C)c1/C=N/Nc1nc2ccccc2[nH]1,?,23µM,18µM,i,i
CCC(=O)C1=C(c2ccccc2)N(C(=O)CC)n2c(nnc2C2CCCCC2)S1,i,i,i,nt,i
CSc1ccccc1OCc1cc(C(=O)NC(C)Cc2cccc(C)n2)no1 (stereo not drawn),i,13µM,16µM,i,i
CCN1CCN(C(=O)c2ccc(CS(=O)(=O)Cc3ccccc3Cl)o2)CC1,nt,i,i,nt,nt
O=c1cc(CN2CCN(S(=O)(=O)c3ccc(Cl)cc3)CC2)nc2sc(-c3ccccc3F)nn12,i,i,i,nt,i
CCN1C(=O)C(C(=O)Nc2ccc(OC)cc2)C2CC1(C)Oc1ccccc12 (stereo not drawn),i,i,i,i,i
Cn1c(N)c(C(=O)COC(=O)c2ccc([N+](=O)[O-])o2)c(=O)n(C)c1=O,i,?,18µM,i,i
O=C(Nc1cc(Cl)ccc1O)c1snnc1-c1ccccc1,i,16µM,13µM,i,i
NC(=S)N/N=C1\CC(n2nnn(-c3cccc(Cl)c3)c2=S)C2COC1O2 (stereo not drawn),i,?,i,i,i
